Some test systems named below: SR leukemia; RPMI-8226 leukemia; OVCAR-8 ovarian; OVCAR-5 ovarian; OVCAR-4 ovarian; SK-OV-3 ovarian; IGROV1 ovarian; OVCAR-3 ovarian; HS 578T breast; NCI/ADR-RES ovarian; T-47D breast; BT-549 breast; MDA-MB-435 melanoma; SW-620 colon; MCF7 breast; HCT-116 colon; HCC-2998 colon; KM12 colon; MDA-MB-468 breast.
Holding throughout (experiment): NCI-60 one-dose screen, 48 h (100 = growth as untreated, 0 = no growth, -100 = all killed)
Details in all cases: 10 µM unless noted

Data on six molecules can be found in PubChem BioAssay (NCI).

SMILES strings stand for the structures. Compounds without any hit were thinned out: in the full panel of roughly 83,000, 20% have a hit.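 96-well plates, one dose, 48 hours. Percent growth reported; active if below 10.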 Values without a mark were called inactive. Calls of active or inactive are those of the source.

With `Cc1cccc(-c2ccccc2Oc2ccc3nnc(Cl)n3n2)c1`, the growth in the experiment with SR leukemia was 86.9%; with RPMI-8226 leukemia, 107%; in the experiment with OVCAR-8 ovarian, 104%; in the experiment on OVCAR-5 ovarian, 104%; in the experiment with OVCAR-4 ovarian, 104%; in the experiment with SK-OV-3 ovarian it was 124%. The growth in the experiment on IGROV1 ovarian was 103%; in the experiment with OVCAR-3 ovarian it was 112%; in the experiment on HS 578T breast it was 102%; in the experiment with NCI/ADR-RES ovarian, 102%; in the experiment with T-47D breast it was 111%; with BT-549 breast, 99.8%. The growth in the experiment on MDA-MB-435 melanoma was 105%; in the experiment with SW-620 colon, 101%; in the experiment with MCF7 breast, 95%; in the experiment with HCT-116 colon it was 104%; in the experiment on HCC-2998 colon it was 105%; with KM12 colon it was 106%. For the same molecule, the growth in the experiment with MDA-MB-468 breast is 98.3%.
As to `Cc1cc(C(NC(=O)CCCCCNc2cccc3c2C(=O)N(C2CCC(=O)CC2=O)C3=O)c2cccc(N(C)C)c2)c(O)c2ncccc12` (centres undefined), the growth in the experiment with SR leukemia is 25.3%; in the experiment with RPMI-8226 leukemia it was 15.6%; with OVCAR-8 ovarian, 2.18% (active); in the experiment with OVCAR-5 ovarian, 38.1%; in the experiment with OVCAR-4 ovarian, 33.2%; with SK-OV-3 ovarian, -2.15% (active). The growth was 1.63% (active) in the experiment on IGROV1 ovarian; 16.3% with OVCAR-3 ovarian; 19.6% with HS 578T breast; 50.6% in the experiment on NCI/ADR-RES ovarian; 4.11% (active) in the experiment on T-47D breast; -8.92% (active) in the experiment on BT-549 breast. Moreover, the growth in the experiment on MDA-MB-435 melanoma is 36.1%; in the experiment on SW-620 colon it was 23.7%; with MCF7 breast it was 10.9%; in the experiment on HCT-116 colon, 13.8%; in the experiment on HCC-2998 colon, 14.6%; in the experiment with KM12 colon, 15.3%. Besides, in the experiment with MDA-MB-468 breast, the growth is -24.4% (active).
Take `O=C(Nc1ccc(Cl)c(C(F)(F)F)c1)N1CCN(c2cc(-c3cn(-c4ccccc4)nc3-c3cccc(O)c3)ccn2)CC1`: the growth is 10.8% in the experiment on SR leukemia; -13.7% (active) in the experiment on RPMI-8226 leukemia; 8.11% (active) with OVCAR-8 ovarian; -35.1% (active) in the experiment with OVCAR-5 ovarian; 13.5% in the experiment with OVCAR-4 ovarian; 24.3% in the experiment with SK-OV-3 ovarian. Also, the growth with IGROV1 ovarian is 10.8%; in the experiment with OVCAR-3 ovarian, 13.5%; in the experiment with HS 578T breast it was 7.22% (active); in the experiment with NCI/ADR-RES ovarian, -23.9% (active); with T-47D breast, -1.78% (active); in the experiment with BT-549 breast, -39.4% (active). The growth in the experiment with MDA-MB-435 melanoma is -65.4% (active); with SW-620 colon, 16.6%; with MCF7 breast, -22.2% (active); in the experiment on HCT-116 colon, 4.83% (active); with HCC-2998 colon, 6.31% (active); in the experiment on KM12 colon, -8.11% (active). In addition, the growth with MDA-MB-468 breast was -34.8% (active).
Take `COc1ccc(/C=C/C(=O)c2ccc(OC)c(S(N)(=O)=O)c2)c(C(F)(F)F)c1`: the growth is 0.801% (active) in the experiment on SR leukemia; 3.98% (active) in the experiment on RPMI-8226 leukemia; 6.69% (active) in the experiment on OVCAR-8 ovarian; 3.65% (active) with OVCAR-5 ovarian; 18.6% in the experiment on OVCAR-4 ovarian; 66.6% with SK-OV-3 ovarian. For the same molecule, the growth is 1.64% (active) with IGROV1 ovarian; 15.8% with OVCAR-3 ovarian; 49.3% in the experiment on HS 578T breast; -31.4% (active) in the experiment with NCI/ADR-RES ovarian; 29.3% in the experiment on T-47D breast; -78.9% (active) with BT-549 breast. The growth was 63.6% in the experiment on MDA-MB-435 melanoma; 7.45% (active) in the experiment on SW-620 colon; 8.35% (active) with MCF7 breast; -44.3% (active) in the experiment on HCT-116 colon; -95.4% (active) in the experiment on HCC-2998 colon; 6.97% (active) in the experiment with KM12 colon. For the same molecule, the growth with MDA-MB-468 breast is 7.25% (active).
In the case of `COC(=O)c1c(C(=O)OC)c2c3ccccc3c3ccccc3n2c1C(=O)C(C)(C)C`, the growth in the experiment on SR leukemia was -17.3% (active); with RPMI-8226 leukemia, 47.2%; in the experiment on OVCAR-8 ovarian, 90.5%; in the experiment with OVCAR-5 ovarian it was 97.9%; in the experiment with OVCAR-4 ovarian it was 57.6%; in the experiment on SK-OV-3 ovarian, 122%. In addition, the growth with IGROV1 ovarian was 96.3%; with OVCAR-3 ovarian, 112%; in the experiment with HS 578T breast, 69.4%; in the experiment with NCI/ADR-RES ovarian, 83.3%; with T-47D breast, 46.4%; in the experiment on BT-549 breast, 62.5%. Besides, the growth with MDA-MB-435 melanoma is 83.2%; in the experiment with SW-620 colon it was 100%; in the experiment on MCF7 breast, 73%; in the experiment on HCT-116 colon, 59%; with HCC-2998 colon, 85.6%; in the experiment on KM12 colon, 62.5%. Further, in the experiment on MDA-MB-468 breast, the growth was 54.1%.
With `COc1cc(/C=C/C(=O)c2cnn(-c3cc(=O)[nH]c4ccccc34)c2C)cc(OC)c1OC`, the growth with SR leukemia is -3.34% (active); in the experiment with RPMI-8226 leukemia it was -11.6% (active); in the experiment with OVCAR-8 ovarian it was -18.1% (active); in the experiment on OVCAR-5 ovarian it was -3.98% (active); in the experiment on OVCAR-4 ovarian it was 39.4%; in the experiment with SK-OV-3 ovarian, 9.66% (active). Further, the growth was 6.78% (active) in the experiment with IGROV1 ovarian; 8.06% (active) with OVCAR-3 ovarian; 35.5% in the experiment with HS 578T breast; 42.2% in the experiment on NCI/ADR-RES ovarian; 10.7% in the experiment on T-47D breast; -4.19% (active) in the experiment on BT-549 breast. The growth in the experiment with MDA-MB-435 melanoma was 21.1%; in the experiment with SW-620 colon it was 24.4%; in the experiment on MCF7 breast, 10.8%; in the experiment with HCT-116 colon, 5.92% (active); with HCC-2998 colon, -1.51% (active); in the experiment on KM12 colon, 4.79% (active). Also, in the experiment with MDA-MB-468 breast, the growth is -35.3% (active).
